# Assay results taken from PMC7862700, “An all-to-all approach to the identification of sequence-specific readers for epigenetic DNA modifications on cytosine”.
# Tests used:
# Test in all cases: DAPPL (digital affinity profiling via proximity ligation, sequencing); 10 mM Tris-HCl pH 7.5, 50 mM NaCl, 1 mM DTT, 4% glycerol, room temperature, 30 min; GST-TFs on glutathione beads, 16-mer random dsDNA library, 0.1% formaldehyde crosslink after washing; high values mean tight binding
# FLI1 = molecular target: T1, FLI1 (Homo sapiens, UniProt Q01543 1-452); details: protein: recombinant; tags: N-terminal GST; dsDNA, one strand shown
# T1 sequence: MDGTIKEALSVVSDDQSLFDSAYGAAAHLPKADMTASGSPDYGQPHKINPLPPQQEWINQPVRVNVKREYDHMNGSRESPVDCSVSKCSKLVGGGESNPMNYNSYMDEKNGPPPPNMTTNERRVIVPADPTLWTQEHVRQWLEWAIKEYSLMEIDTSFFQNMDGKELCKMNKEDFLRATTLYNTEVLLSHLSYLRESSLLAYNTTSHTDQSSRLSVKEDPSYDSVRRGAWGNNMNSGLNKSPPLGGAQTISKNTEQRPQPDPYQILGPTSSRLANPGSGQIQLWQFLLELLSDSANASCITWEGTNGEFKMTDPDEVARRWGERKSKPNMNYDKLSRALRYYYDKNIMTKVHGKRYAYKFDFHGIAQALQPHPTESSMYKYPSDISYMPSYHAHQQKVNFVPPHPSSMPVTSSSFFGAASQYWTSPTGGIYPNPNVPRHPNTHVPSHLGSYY
# Outline: (§1)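 Human transcription factors carrying a GST fusion were produced in yeast, bound to glutathione beads, tagged with DNA barcodes and pooled together with a tag-only sample. Each pool was held with 200 nmole of a random double-stranded 16-mer DNA library in Tris/NaCl/DTT/glycerol buffer for 30 min at room temperature, then washed, crosslinked in 0.1% formaldehyde, proximity-ligated with BsaI/T4 ligase (1 h, 37 °C), PCR-amplified and sequenced on an Illumina NextSeq500. Binding signal is the read frequency of each hexamer for a given factor divided by its frequency in the tag-only sample.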
# ELK1 = molecular target: T2, ELK1 (Homo sapiens, UniProt P19419 1-428); details: protein: recombinant; tags: N-terminal GST; dsDNA, one strand shown
# T2 sequence: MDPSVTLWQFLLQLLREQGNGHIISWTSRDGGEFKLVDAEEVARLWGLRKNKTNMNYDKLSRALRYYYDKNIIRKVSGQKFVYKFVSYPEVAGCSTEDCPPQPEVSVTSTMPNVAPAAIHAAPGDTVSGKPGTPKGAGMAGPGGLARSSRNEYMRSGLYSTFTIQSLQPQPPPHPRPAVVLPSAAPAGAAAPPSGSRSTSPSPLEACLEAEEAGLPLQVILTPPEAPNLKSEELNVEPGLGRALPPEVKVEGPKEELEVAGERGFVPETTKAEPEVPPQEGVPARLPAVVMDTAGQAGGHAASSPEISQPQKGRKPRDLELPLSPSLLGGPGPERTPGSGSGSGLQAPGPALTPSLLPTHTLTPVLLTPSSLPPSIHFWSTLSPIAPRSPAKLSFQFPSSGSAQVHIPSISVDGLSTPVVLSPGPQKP
# Outline: as §1
# GABPA = molecular target: T3, GABPA (Homo sapiens, UniProt Q06546 1-454); details: protein: recombinant; tags: N-terminal GST; dsDNA, one strand shown
# T3 sequence: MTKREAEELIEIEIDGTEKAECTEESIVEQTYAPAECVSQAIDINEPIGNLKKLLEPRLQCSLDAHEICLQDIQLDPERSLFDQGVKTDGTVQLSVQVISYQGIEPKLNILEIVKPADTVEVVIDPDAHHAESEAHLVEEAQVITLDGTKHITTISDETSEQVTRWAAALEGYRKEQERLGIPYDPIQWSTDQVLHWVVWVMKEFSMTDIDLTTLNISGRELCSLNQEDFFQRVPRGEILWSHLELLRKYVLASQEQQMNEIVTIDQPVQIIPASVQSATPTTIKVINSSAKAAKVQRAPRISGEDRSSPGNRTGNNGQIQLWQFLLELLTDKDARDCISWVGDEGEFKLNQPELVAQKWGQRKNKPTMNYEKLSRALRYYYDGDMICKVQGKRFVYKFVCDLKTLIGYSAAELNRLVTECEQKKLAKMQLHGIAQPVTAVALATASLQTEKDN
# Outline: as §1
# ERG = molecular target: T4, ERG (Homo sapiens, UniProt P11308 1-479); details: protein: recombinant; tags: N-terminal GST; dsDNA, one strand shown
# T4 sequence: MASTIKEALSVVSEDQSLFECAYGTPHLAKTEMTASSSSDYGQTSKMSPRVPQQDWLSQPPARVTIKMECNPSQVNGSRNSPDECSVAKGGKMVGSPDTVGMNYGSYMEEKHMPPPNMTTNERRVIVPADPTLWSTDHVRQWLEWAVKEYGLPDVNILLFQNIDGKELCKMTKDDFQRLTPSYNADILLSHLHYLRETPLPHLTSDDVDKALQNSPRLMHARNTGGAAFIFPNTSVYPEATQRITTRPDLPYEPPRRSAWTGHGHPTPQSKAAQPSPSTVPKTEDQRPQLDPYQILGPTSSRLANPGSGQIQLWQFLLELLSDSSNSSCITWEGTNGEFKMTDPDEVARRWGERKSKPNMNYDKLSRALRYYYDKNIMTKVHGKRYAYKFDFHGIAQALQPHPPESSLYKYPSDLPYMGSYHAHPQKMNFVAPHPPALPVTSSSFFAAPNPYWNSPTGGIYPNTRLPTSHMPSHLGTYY
# Outline: as §1
# ELF1 = ELF1 (Homo sapiens, UniProt P32519 1-619); details: protein: recombinant; tags: N-terminal GST; dsDNA, one strand shown
# Sequence of ELF1 (P32519 whole entry): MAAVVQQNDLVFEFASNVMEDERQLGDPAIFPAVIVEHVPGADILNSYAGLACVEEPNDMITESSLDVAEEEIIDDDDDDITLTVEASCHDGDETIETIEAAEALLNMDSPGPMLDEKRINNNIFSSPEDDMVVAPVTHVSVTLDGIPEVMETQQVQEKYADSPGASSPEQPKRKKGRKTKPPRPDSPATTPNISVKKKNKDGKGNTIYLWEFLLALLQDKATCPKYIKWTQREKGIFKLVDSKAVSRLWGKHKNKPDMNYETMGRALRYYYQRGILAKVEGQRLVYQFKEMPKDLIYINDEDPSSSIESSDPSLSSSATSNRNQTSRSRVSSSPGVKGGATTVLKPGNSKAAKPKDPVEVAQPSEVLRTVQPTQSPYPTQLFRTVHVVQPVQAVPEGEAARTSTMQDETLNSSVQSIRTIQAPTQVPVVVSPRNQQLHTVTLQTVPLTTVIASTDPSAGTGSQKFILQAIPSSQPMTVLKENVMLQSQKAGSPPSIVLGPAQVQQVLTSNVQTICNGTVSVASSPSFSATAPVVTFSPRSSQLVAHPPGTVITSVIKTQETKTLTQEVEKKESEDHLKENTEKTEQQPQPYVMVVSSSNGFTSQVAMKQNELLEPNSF
# Outline: as §1
# EHF = molecular target: T5, EHF (Homo sapiens, UniProt Q9NZC4 1-300); details: protein: recombinant; tags: N-terminal GST; dsDNA, one strand shown
# T5 sequence: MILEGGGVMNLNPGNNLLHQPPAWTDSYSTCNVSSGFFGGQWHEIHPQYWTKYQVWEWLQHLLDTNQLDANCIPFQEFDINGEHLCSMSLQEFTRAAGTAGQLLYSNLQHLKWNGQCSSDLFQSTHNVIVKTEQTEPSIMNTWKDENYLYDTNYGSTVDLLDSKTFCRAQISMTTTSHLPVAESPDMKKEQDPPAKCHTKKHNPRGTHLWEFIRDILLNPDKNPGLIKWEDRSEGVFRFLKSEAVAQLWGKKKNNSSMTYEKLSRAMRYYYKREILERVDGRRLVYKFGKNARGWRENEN
# Outline: as §1
# SPI1 = SPI1 (Homo sapiens, UniProt P17947 1-270); details: protein: recombinant; tags: N-terminal GST; dsDNA, one strand shown
# Outline: as §1
# SPIB = SPIB (Homo sapiens, UniProt Q01892 1-262); details: protein: recombinant; tags: N-terminal GST; dsDNA, one strand shown
# Sequence of SPIB (Q01892 whole entry): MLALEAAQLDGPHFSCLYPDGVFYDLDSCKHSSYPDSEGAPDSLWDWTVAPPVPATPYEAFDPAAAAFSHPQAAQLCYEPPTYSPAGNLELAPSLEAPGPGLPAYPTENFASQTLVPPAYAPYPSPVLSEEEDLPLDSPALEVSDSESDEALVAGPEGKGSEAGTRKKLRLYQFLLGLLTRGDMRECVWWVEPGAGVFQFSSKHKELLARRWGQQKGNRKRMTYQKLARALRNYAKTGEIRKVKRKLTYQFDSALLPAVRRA
# Outline: as §1
# ELK3 = molecular target: T6, ELK3 (Homo sapiens, UniProt P41970 1-407); details: protein: recombinant; tags: N-terminal GST; dsDNA, one strand shown
# T6 sequence: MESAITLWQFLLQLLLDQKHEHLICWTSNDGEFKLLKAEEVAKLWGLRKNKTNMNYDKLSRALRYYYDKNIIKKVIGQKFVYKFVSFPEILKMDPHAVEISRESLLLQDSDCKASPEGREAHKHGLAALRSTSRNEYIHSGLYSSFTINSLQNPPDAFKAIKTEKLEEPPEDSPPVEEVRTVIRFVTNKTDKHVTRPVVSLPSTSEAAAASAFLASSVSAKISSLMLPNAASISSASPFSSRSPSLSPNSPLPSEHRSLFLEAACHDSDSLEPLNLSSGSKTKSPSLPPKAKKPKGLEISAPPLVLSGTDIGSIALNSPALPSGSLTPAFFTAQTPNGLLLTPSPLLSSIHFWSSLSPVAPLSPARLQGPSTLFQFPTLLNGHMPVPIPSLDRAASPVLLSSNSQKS
# Outline: as §1
# FEV = molecular target: T7, FEV (Homo sapiens, UniProt Q99581 1-238); details: protein: recombinant; tags: N-terminal GST; dsDNA, one strand shown
# T7 sequence: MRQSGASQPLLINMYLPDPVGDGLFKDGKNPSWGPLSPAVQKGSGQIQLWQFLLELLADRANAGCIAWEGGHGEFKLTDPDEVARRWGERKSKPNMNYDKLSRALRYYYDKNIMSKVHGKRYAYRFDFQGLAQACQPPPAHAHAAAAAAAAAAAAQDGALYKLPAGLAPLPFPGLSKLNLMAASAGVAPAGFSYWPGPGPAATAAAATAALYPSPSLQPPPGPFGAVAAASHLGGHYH
# Outline: as §1
# ETV5 = ETV5 (Homo sapiens, UniProt P41161 1-510); details: protein: recombinant; tags: N-terminal GST; dsDNA, one strand shown
# Sequence of ETV5 (P41161 whole entry): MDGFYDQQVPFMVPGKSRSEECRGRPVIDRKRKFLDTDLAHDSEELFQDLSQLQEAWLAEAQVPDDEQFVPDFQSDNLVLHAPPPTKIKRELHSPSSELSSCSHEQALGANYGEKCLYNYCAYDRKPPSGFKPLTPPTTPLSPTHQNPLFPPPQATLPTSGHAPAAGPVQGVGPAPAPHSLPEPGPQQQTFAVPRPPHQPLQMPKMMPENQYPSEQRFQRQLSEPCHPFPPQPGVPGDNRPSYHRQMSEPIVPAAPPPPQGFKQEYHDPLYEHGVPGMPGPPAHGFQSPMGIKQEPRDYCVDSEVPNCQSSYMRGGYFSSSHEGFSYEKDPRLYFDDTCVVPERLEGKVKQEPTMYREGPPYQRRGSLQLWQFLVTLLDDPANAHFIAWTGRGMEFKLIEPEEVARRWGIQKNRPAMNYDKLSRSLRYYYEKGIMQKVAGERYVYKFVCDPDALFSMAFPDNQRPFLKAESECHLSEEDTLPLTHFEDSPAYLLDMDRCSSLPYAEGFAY
# Outline: as §1
# HSF1 = HSF1 (Homo sapiens, UniProt Q00613 1-529); details: protein: recombinant; tags: N-terminal GST; chain copies: 3; dsDNA, one strand shown
# Sequence of HSF1 (Q00613 whole entry): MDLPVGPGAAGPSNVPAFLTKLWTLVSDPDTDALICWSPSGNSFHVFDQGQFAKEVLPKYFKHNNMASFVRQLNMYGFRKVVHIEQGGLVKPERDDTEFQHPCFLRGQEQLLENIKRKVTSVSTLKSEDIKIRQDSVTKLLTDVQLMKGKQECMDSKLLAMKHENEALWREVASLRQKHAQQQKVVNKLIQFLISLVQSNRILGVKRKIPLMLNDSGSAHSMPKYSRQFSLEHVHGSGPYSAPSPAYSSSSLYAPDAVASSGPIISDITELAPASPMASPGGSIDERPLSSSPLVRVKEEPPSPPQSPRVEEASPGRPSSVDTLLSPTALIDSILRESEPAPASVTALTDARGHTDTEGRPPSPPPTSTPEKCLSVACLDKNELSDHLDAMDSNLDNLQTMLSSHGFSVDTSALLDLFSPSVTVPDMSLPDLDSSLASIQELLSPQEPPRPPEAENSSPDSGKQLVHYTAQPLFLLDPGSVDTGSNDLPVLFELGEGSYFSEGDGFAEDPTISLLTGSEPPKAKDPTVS
# Outline: as §1
# SPIC = molecular target: T8, SPIC (Homo sapiens, UniProt Q8N5J4 1-248); details: protein: recombinant; tags: N-terminal GST; dsDNA, one strand shown
# T8 sequence: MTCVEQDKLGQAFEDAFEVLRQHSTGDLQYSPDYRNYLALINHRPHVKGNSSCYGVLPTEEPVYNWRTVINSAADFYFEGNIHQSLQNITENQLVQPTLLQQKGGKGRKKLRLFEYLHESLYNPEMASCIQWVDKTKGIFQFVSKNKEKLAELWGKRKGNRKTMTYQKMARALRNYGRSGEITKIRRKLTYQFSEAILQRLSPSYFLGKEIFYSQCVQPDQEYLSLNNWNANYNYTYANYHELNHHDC
# Outline: as §1
# ELF4 = ELF4 (Homo sapiens, UniProt Q99607 1-663); details: protein: recombinant; tags: N-terminal GST; dsDNA, one strand shown
# Sequence of ELF4 (Q99607 whole entry): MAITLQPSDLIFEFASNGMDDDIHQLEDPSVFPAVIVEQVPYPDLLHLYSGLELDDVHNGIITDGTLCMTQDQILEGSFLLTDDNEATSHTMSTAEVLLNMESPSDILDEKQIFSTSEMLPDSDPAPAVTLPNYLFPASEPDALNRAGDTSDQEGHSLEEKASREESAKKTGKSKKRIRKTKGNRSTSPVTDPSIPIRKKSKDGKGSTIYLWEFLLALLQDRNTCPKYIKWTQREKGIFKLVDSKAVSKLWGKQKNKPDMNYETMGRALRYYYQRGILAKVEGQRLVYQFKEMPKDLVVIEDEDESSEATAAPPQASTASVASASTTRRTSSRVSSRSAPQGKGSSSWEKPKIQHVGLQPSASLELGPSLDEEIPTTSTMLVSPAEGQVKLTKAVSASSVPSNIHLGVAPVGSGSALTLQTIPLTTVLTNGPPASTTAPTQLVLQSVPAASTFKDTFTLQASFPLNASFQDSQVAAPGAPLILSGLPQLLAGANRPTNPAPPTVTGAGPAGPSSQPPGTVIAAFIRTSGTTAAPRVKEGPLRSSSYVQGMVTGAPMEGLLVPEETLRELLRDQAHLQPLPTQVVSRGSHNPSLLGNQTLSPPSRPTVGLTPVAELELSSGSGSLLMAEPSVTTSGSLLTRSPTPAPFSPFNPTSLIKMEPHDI
# Outline: as §1
# ELK4 = molecular target: T9, ELK4 (Homo sapiens, UniProt P28324-2 1-405); details: protein: recombinant; tags: N-terminal GST; dsDNA, one strand shown
# T9 sequence: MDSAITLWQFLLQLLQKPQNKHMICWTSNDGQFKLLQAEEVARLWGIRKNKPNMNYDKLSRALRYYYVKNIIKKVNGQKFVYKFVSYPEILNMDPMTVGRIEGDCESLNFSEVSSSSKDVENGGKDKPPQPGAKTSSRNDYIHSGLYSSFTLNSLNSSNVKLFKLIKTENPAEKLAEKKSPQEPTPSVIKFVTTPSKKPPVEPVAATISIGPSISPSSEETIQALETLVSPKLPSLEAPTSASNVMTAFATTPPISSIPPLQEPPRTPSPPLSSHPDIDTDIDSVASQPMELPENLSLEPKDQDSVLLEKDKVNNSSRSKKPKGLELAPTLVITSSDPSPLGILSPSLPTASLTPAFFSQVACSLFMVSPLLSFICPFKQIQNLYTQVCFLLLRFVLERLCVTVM
# Outline: as §1
# ETV2 = molecular target: T10, ETV2 (Homo sapiens, UniProt O00321 1-342); details: protein: recombinant; tags: N-terminal GST; dsDNA, one strand shown
# T10 sequence: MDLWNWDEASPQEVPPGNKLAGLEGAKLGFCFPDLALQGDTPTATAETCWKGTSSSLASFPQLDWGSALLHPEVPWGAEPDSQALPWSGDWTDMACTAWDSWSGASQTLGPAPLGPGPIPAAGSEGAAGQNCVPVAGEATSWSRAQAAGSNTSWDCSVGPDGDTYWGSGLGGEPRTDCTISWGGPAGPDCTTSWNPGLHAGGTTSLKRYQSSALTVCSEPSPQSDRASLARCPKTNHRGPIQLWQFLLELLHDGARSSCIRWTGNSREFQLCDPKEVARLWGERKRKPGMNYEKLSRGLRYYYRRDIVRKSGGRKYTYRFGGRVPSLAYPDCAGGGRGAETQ
# Outline: as §1
# ELF3 = molecular target: T11, ELF3 (Homo sapiens, UniProt P78545 1-371); details: protein: recombinant; tags: N-terminal GST; dsDNA, one strand shown
# T11 sequence: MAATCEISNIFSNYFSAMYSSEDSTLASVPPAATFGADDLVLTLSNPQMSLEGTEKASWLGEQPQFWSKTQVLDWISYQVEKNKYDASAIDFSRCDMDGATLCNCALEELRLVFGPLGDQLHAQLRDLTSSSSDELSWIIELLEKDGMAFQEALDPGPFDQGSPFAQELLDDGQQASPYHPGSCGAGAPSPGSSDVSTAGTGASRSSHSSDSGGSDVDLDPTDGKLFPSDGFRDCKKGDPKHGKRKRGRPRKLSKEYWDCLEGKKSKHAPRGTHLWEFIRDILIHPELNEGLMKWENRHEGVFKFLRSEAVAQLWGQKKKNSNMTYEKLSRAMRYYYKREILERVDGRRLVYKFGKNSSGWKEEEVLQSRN
# Outline: as §1
# CRX = CRX (Homo sapiens, UniProt O43186 1-299); details: protein: recombinant; tags: N-terminal GST; dsDNA, one strand shown
# Sequence of CRX (O43186 whole entry): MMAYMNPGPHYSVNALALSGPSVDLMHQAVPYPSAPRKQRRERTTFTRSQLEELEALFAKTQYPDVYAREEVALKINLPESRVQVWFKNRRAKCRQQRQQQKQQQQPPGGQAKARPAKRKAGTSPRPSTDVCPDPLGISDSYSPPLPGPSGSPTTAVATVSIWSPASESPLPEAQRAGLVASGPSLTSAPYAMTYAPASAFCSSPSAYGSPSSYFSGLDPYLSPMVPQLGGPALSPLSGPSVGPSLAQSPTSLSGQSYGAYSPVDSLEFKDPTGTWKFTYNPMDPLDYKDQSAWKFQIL
# Outline: as §1
# ETV1 = ETV1 (Homo sapiens, UniProt P50549 1-477); details: protein: recombinant; tags: N-terminal GST; dsDNA, one strand shown
# Sequence of ETV1 (P50549 whole entry): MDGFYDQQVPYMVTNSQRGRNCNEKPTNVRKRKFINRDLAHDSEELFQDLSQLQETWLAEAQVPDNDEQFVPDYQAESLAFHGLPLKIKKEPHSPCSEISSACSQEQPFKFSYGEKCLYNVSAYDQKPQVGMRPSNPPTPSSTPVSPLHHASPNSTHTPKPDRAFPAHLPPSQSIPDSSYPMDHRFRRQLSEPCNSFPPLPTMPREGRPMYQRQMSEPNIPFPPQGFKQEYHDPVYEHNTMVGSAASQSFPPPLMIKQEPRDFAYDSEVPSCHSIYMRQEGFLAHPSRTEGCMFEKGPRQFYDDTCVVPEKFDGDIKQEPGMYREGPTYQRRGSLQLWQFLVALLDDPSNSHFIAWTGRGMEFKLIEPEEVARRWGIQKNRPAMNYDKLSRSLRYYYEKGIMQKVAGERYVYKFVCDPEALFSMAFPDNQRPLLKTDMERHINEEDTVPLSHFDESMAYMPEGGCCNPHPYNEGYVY
# Outline: as §1
sequence,measurement,setting,value
GCAAAT,binding signal,FLI1,"1.05 fold enrichment (6-mer frequency, TF over GST control)"
same,binding signal,ELK1,"1.04 fold enrichment (6-mer frequency, TF over GST control)"
same,binding signal,GABPA,"1.04 fold enrichment (6-mer frequency, TF over GST control)"
same,binding signal,ERG,"1.18 fold enrichment (6-mer frequency, TF over GST control)"
same,binding signal,ELF1,"1.11 fold enrichment (6-mer frequency, TF over GST control)"
same,binding signal,EHF,"1.03 fold enrichment (6-mer frequency, TF over GST control)"
same,binding signal,SPI1,"1.02 fold enrichment (6-mer frequency, TF over GST control)"
same,binding signal,SPIB,"1.14 fold enrichment (6-mer frequency, TF over GST control)"
same,binding signal,ELK3,"1.01 fold enrichment (6-mer frequency, TF over GST control)"
same,binding signal,FEV,"1.08 fold enrichment (6-mer frequency, TF over GST control)"
same,binding signal,ETV5,"1.1 fold enrichment (6-mer frequency, TF over GST control)"
same,binding signal,HSF1,"1.08 fold enrichment (6-mer frequency, TF over GST control)"
same,binding signal,SPIC,"1.17 fold enrichment (6-mer frequency, TF over GST control)"
same,binding signal,ELF4,"1.04 fold enrichment (6-mer frequency, TF over GST control)"
same,binding signal,ELK4,"1.02 fold enrichment (6-mer frequency, TF over GST control)"
same,binding signal,ETV2,"1.06 fold enrichment (6-mer frequency, TF over GST control)"
same,binding signal,ELF3,"1.17 fold enrichment (6-mer frequency, TF over GST control)"
same,binding signal,CRX,"1.08 fold enrichment (6-mer frequency, TF over GST control)"
same,binding signal,ETV1,"1.11 fold enrichment (6-mer frequency, TF over GST control)"
